This note sets out measurements from PubChem BioAssay (EPA / NIEHS).

Inconclusive results are not listed. Calls of active or inactive are those of the source. Rule for the calls: active = hit-call score of the fitted dose curve at least 0.9, where 1 is the maximum; inconclusive = response in the unintended direction; inactive = score below 0.9.

For the experiment, the target named is Nucleoli Translocation, AR (gene 367) (UniProt P10275). The experiment can be described thus: UPITT_HCI_U2OS_AR_TIF2_Nucleoli_Agonist: University of Pittsburgh U2OS Androgen Receptor-Transcriptional Intermediary Factor 2 (AR-TIF2) Agonism High Content Imaging Assay for Nucleoli Translocation (AID 2283998). The text has this: UPITT_AR_TIF2_PPIB is a cell-based, high-content imaging assay that uses U2OS, a human osteosarcoma cell line, expressing a human androgen receptor fused to red fluorescent protein and the coactivator TIF2 fused to green fluorescent protein. UPITT_HCI_U2OS_AR_TIF2_Nucleoli_Agonist is one of four assay components measured from the UPITT_AR_TIF2_PPIB assay. It is designed to make measurements of red fluorescence localized in the nucleolar region of the cell nucleus as detected with high-content fluorescent imaging.Data from the assay component UPITT_HCI_U2OS_AR_TIF2_Nucleoli_Agonist was analyzed into 1 assay endpoint. This assay endpoint, UPITT_HCI_U2OS_AR_TIF2_Nucleoli_Agonist, was analyzed in the positive analysis fitting direction relative to DMSO as the baseline of activity. Using a type of binding reporter, measures of receptor for gain-of-signal activity can be used to understand the binding at the pathway-level as it relates to the gene AR.
Chain of Nucleoli Translocation, AR (gene 367) (P10275 whole entry, looked up, the tested form may be a part): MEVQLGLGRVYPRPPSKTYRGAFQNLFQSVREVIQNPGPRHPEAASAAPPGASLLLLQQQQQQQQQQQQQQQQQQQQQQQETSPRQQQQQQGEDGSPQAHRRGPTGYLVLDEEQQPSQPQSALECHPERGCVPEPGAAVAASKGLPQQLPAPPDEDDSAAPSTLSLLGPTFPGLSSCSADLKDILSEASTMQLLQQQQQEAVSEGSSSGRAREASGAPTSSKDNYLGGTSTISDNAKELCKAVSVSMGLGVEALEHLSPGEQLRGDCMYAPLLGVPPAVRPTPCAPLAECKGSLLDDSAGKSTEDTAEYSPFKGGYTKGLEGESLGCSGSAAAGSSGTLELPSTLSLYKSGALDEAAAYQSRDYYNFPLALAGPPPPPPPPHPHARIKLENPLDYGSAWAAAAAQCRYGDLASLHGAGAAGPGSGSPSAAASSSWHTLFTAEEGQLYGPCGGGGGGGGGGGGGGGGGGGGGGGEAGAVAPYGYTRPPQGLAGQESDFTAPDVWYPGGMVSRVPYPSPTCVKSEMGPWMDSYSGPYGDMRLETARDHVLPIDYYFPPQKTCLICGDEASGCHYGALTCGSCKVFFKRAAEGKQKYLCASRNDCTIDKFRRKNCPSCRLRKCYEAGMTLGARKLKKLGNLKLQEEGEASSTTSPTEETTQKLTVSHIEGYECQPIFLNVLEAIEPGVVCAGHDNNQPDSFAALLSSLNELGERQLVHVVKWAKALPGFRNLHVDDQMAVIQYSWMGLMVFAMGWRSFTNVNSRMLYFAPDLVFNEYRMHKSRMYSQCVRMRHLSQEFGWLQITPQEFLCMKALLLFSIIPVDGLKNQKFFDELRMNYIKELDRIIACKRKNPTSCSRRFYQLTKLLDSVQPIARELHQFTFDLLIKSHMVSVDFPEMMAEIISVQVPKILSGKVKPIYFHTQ
Daughter plates containing 2 uL of 10 mM compounds in DMSO were prepared and replicated from the 384-well Library of Pharmacologically Active Compounds (LOPAC) master plates using the Bravo outfitted with a 384-well transfer head. Aluminum adhesive plate seals were applied with an Abgene Seal-IT 100 (Rochester, NY) plate sealer, and the plates were stored at -20 C in a Matrical MatriMinistore (Spokane, WA) automated compound storage and retrieval system. For screening, LOPAC daughter plates were withdrawn from -20C storage, thawed to ambient temperature, centrifuged 1-2 min at 50 g, and the plate seals were removed before the transfer of 98 uL of serum-free tissue culture medium (SFM) into wells using the BioTek Microflo liquid handler (BioTek, Winooski, VT) to generate a 200 uM intermediate stock concentration of library compounds (2.0% DMSO). The diluted compounds were mixed by repeated aspiration and dispensation using a 384-well P30 dispensing head on the Evolution P3 (EP3) liquid handling platform (PerkinElmer, Waltham, MA) and then 5 uL of diluted compounds was transferred to the wells of assay plates. In the LOPAC screen, compounds were individually tested at a final concentration of 20 uM (0.2% DMSO). After the diluted compounds had been transferred from the daughter plates to the primary HCS assay plates, aluminum adhesive plate seals were applied and the diluted daughter plates were stored frozen at -20C. To confirm active compounds identified in the primary screen, we withdrew the LOPAC daughter plates containing the 200 uM intermediate concentration of library compounds (2.0% DMSO) from -20C storage, thawed them to ambient temperature, centrifuged them for 1-2 min at 50 g, and removed the plate seals. A work list was generated to direct the Multiprobe Janus liquid handling platform (PerkinElmer) to cherry pick 75 uL from the wells of the diluted daughter plates that were flagged active in the primary screen and to reformat these into a 384-well plate hit confirmation daughter plate. Five microliters of primary HCS active compounds was then transferred into triplicate wells of assay plates using a 384-well P30 dispensing head on the Evolution P3 (EP3) liquid handling platform (PerkinElmer). […] Daughter plates containing 2 uL of the serially diluted compounds in DMSO were prepared and replicated from the 384-well serial dilution master plates using the Bravo outfitted with a 384-well transfer head. Aluminum adhesive plate seals were applied and plates were stored at -20C. For testing in the bioassays, daughter plates were withdrawn from -20C storage, thawed to ambient temperature, centrifuged for 1-2 min at 50 g, and the plate seals were removed before the transfer of 38 uL of SFM into wells using the BioTek Microflo liquid handler (BioTek) to generate an intermediate stock concentration of library compounds ranging from 1.95 to 500 uM (5.0% DMSO). […]
Regarding `ClC1=C(Cl)C2(Cl)C3C(Cl)C(Cl)CC3C1(Cl)C2(Cl)Cl` (configuration not stated), the molecule was classed as inactive.
With `ClC(Cl)=C(c1ccc(Cl)cc1)c1ccccc1Cl`, the outcome was inactive.
Take `CC1(C)CN=C(NN=C(/C=C/c2ccc(C(F)(F)F)cc2)/C=C/c2ccc(C(F)(F)F)cc2)NC1`: the result was inactive.
On to `CCCCCCCc1ccc(O)cc1`, for which the AC50 was 19.2 µM (active).
As for `CC(C)(C)N(NC(=O)c1ccc(Cl)cc1)C(=O)c1ccccc1`, the result was inactive.
For `CCCCC(CC)COP(=O)(Oc1ccccc1)Oc1ccccc1` (configuration not stated), the call was inactive.
In the case of `CO/N=C(/C(=O)OC)c1ccccc1COc1ccccc1C`, the molecule was classed as inactive.
As to `[N-]=[N+]=[N-]`, the molecule was classed as inactive.
With `CCN(CC)c1ccccc1`, the call was inactive.
On to `O=P(OCC(Br)CBr)(OCC(Br)CBr)OCC(Br)CBr` (configuration not stated), for which the outcome was inactive.
Still for that read-out and setting: then `CCNc1nc(Cl)nc(NC(C)(C)C)n1`, with “inactive”; and `CCCCN(CC)C(=O)SCCC`, with “inactive”.
